TDP1 cell noCPT = qHTS for Inhibitors of human tyrosyl-DNA phosphodiesterase 1 (TDP1): qHTS in cells in absence of CPT | DT40 Tdp1-/- hTDP1 cells, no CPT, ATP luminescence, 48 h | hit rate 15% among 420,000 | Potency, µM (highest dose often 46.2 µM), inactives show at the top dose activity change, negative = growth inhibition, usual class: inhibitors; note: potency is the fitted concentration of half-maximal effect; nearly all actives have a fitted effect of over 55% in size
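DT40 Tdp1-/-;hTDP1 cells, no CPT (DMSO vehicle only), 400 cells/well; compounds pin-transferred; ≥48 hr, 37 °C; CellTiter-Glo 30 min RT dark, luminescence read.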
IL-1B inflam inh = inhibitors of inflammasome signaling (IL-1 beta secretion); THP-1 LPS/ATP IL-1B secretion, AlphaLISA, 16 h; active compounds read low; activity change, % at 57.5 µM; hit rate 4.7% among 360,000; AID 743279; in the data active = activity change below about -50%; inconclusive = mostly about -30% to -49%
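THP-1 cells pretreated 1 hr with compounds (up to 57.5 uM final), then stimulated with LPS (250 ng/mL final) plus ATP (1.25 mM final); secreted IL-1B measured by AlphaLISA after 16 hr, decreased signal indicating inhibition.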
HT1080 IDH1KD tx = toxicity to HT-1080 IDH1 knockdown cells (counter line) | HT-1080 IDH1 knockdown viability, ATP luminescence, 48 h | Potency, µM (top dose mostly 46.1 µM), for inactives: at the highest dose activity, negative = toxicity, actives largely listed as cytotoxic | hit rate 2% among 360,000;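 note: potency is the fitted concentration of half-maximal effect; 0% = DMSO wells and -100% = cell-free medium wells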
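Assay cells: HT-1080 with IDH1 knockdown, 750 per well, RPMI/5% FBS. Exposure: 48 h at 37 °C following 2 h pre-incubation. Read: CellTiter-Glo luminescence; fitted concentration-response, curve class assigned.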
HT1080-NT tox = kills 2HG-producing HT-1080-NT fibrosarcoma cells; HT-1080-NT fibrosarcoma viability, CellTiter-Glo ATP luminescence, 48 h; Potency, µM (doses to about 46.1 µM), without a hit: at the highest dose activity, negative = less viability, hits mostly cytotoxic; hit rate 1.6% among 360,000;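 note: NT is the 2HG producing partner of a matched IDH1 knockdown line; potency is the fitted concentration of half-maximal effect; 0% = DMSO-treated cells and -100% = media-only wells without cells; nearly all actives have a fitted effect of over 55% in size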
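Viability by CellTiter-Glo luminescence after 48 h compound exposure at 37C of HT-1080-NT cells (750/well, RPMI, 5% FBS). % activity scaled between DMSO wells and medium-only wells, then curve-fitted and categorized by curve class.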
ALOX12 inh = ALOX12 (human) lipoxygenase inhibition; P18054; purified 12hLO, xylenol orange hydroperoxide absorbance; AID 1671190; hit rate 1.1% among 580,000; Potency, µM (series often up to 108 µM), without a hit: at the highest dose activity change, negative = inhibition, most hits filed as inhibitors; note: potency is the fitted concentration of half-maximal effect
Target sequence (P18054 whole entry, looked up): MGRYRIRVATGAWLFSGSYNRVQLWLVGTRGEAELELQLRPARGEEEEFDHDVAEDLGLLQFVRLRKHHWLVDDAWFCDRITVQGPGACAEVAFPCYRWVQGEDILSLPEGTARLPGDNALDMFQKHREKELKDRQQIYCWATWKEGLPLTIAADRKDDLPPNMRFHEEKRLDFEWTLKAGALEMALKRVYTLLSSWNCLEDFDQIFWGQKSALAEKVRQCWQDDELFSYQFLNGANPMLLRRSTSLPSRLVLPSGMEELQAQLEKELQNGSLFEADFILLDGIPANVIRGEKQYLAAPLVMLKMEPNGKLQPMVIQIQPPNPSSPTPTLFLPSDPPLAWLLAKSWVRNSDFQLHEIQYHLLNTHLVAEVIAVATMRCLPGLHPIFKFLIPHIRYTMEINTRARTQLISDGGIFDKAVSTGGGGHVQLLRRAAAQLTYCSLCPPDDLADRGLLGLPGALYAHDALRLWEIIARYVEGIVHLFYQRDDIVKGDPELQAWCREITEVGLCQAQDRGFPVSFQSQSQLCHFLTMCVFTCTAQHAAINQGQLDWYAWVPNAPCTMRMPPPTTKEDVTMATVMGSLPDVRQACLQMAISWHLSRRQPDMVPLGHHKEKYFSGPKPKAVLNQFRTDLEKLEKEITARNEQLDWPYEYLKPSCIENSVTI
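Hydroperoxide product was detected by ferrous iron/xylenol orange as the 573 to 405 nm absorbance ratio. Arachidonic acid at 40 uM (final) was turned over for 30 min at room temperature by 150 nM human 12hLO, pH 7.0 Hepes buffer, after 15 min compound preincubation.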
DT40 TDP1 CPT = DT40-hTDP1 cell growth loss with CPT; hit rate 12% among 420,000; chicken DT40 Tdp1-/-;hTDP1 cells + 20 nM CPT, ATP luminescence, 48 h; AID 686979; Potency, µM (titrated, usually from 46.2 µM), for inactives: top-dose activity change, negative = growth inhibition, most hits filed as inhibitors; note: potency is the fitted concentration of half-maximal effect; nearly all actives have a fitted effect of over 55% in size
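Chicken DT40 Tdp1-/- cells complemented with human TDP1, 400 cells/well, exposed to compounds plus 20 nM camptothecin for at least 48 h at 37 C; viability read as ATP content by CellTiter-Glo luminescence.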
The depositor's hits bear a star; i = inactive; ? = inconclusive; . = no result given; [ ] = remark or other dose. Many of the other results were omitted from the sample, so hits are more common in it than they were. Unless noted, calls come from the whole dose curve; as a rule, active = well fitted curve in the direction sought with a large enough effect; inconclusive = small, poorly fitted or top-dose-only effect, or another doubt; inactive = no such curve, though single readings can be large; an effect the other way counts as inactive or inconclusive. Unless noted, % is set by controls: 0 for no effect and ±100 for the full control effect.

SMILES	TDP1 cell noCPT	IL-1B inflam inh	HT1080 IDH1KD tx	HT1080-NT tox	ALOX12 inh	DT40 TDP1 CPT
COc1ccccc1OCC(=O)Nc1ccncc1	?	15.6	1.7%	5.9%	5.7%	-22.9%
Cc1cc(Cl)ccc1S(=O)(=O)N1CCCC1c1nncn1Cc1ccncc1 (stereo not drawn)	.	.	.	.	12.8%	.
O=C(CC(CC(=O)c1ccc(Br)cc1)c1cccnc1)c1ccc(Br)cc1	14.6µM*	9.5	12.7%	?	0.0%	14.6µM*
CCN(CC)CCn1c2c(c(SCC(=O)Nc3nc(C)cs3)nc1=O)CCC2	6.6%	-69.2*	-1.5%	-3.9%	0.3%	6.5%
CC1=C(C(=O)OCC(F)(F)C(F)(F)F)C(c2ccc3c(c2)OCO3)NC(=O)N1 (stereo not drawn)	.	.	.	.	-9.9%	.
Cc1nc(C(=O)Nc2ccc(Cl)cc2)sc1C1(C)CC(c2cccc([N+](=O)[O-])c2)=NO1 (stereo not drawn)	?	-6.1	-12.4%	4.9%	6.3%	?
CCOC(=O)c1c(CS(=O)(=O)c2ccccc2)n(C)c2cc(Br)c(O)cc12	?	11.4	5.1%	4.0%	6.2%	?
Cc1ccc(C(=O)NC2CCN(CCCC(=O)c3ccc(F)cc3)CC2)cc1	-28.5%	-21.3	-12.3%	-16.4%	-4.7%	-18.5%
Cc1onc(-c2c(F)cccc2Cl)c1C(=O)OCC(=O)NCc1ccccc1	?	-25.4	0.1%	10.4%	27.8%	?
COc1ccc(C(CNC(=O)c2nn(Cc3ccccc3)c(=O)c3ccccc23)N2CCCC2)cc1 (stereo not drawn)	.	.	.	.	-10.1%	.
CCc1nc2ccc(C(=O)N(C)Cc3ccco3)cn2c1N(CC)Cc1cccc(Br)c1	13µM*	-12.3	-26.0%	?	-24.1%	11.6µM*
COc1cccc(-c2nnc(NC(=O)c3cccc(F)c3)o2)c1	3.26µM*	33.1	-9.1%	-4.4%	?	3.26µM*
Cc1cccc(N(C(=O)c2snc(C(N)=O)c2N)C(C(=O)NC2CCCC2)c2ccncc2)c1 (stereo not drawn)	-1.4%	22.7	5.3%	0.8%	-13.4%	0.2%
COc1cccc(-c2n[nH]c3c2CC(=O)N(Cc2ccccn2)C3)c1	.	.	.	.	9.0%[176 µM]	.
Cc1cccc(NC(=O)CN(C)C(=O)CCc2ncc(-c3ccccc3F)o2)c1C	.	.	.	.	2.9%	.
CCOC(=O)c1cc(CC)sc1/N=C/c1c(O)ccc2ccccc12	?	14.3	18.4µM*	-29.3%	-7.1%	1.2%
COCCNC(=O)/C(C#N)=C1\N=C(NC(=O)c2ccco2)c2ccccc21	?	?	8.3%	15.1%	7.4%	?
Cc1ccc(CS(=O)Cc2ccc(C(=O)N3CCN(c4ccccn4)CC3)o2)cc1 (stereo not drawn)	?	1.5	3.0%	-0.1%	0.2%	20.6µM*
Cc1cc(NC(=O)c2cc(-c3ccc(C)s3)nc3ccccc23)no1	?	40.3	-1.7%	6.6%	?	?
CCN1CCCC(OC(=O)c2cc(-c3ccc(C)cc3)nc3ccccc23)C1 (stereo not drawn)	16.4µM*	-147.2*	?	-27.9%	?	?
COC(=O)c1oc(CN2CCCC2c2ccsc2)cc1C (stereo not drawn)	.	.	.	.	25.8%	.
CCCCC/C=C\C=C\C(=O)OCC	.	.	.	.	-28.2%[176 µM]	.
O=C(Nc1ccc(Br)cn1)c1ccc2nccnc2c1	18.4µM*	24.3	-4.3%	-1.5%	-3.0%	13µM*
COc1ccc(C(=O)COC(=O)c2ccc(N(C)C)cc2)cc1	-27.6%	21.4	19.9%	24.1%	0.0%	-8.1%
O=C(CCl)Nc1cccc(S(=O)(=O)N2CCCCCC2)c1	5.17µM*	-102.5*	18.4µM*	?	-29.6%	4.11µM*
SMILES	TDP1 cell noCPT	IL-1B inflam inh	HT1080 IDH1KD tx	HT1080-NT tox	ALOX12 inh	DT40 TDP1 CPT
O=C(CCCc1ccccc1)N1CCN(c2ccc([N+](=O)[O-])cc2)CC1	18.4µM*	-1.7	1.6%[9.24 µM]	-14.4%	0.0%	18.4µM*
COc1cc(-c2nn3c(C(C)(C)C)nnc3s2)cc(OC)c1OC	.	.	.	.	65.5%	.
COc1ccc(C2CC(O)(c3ccccc3)Oc3cc(OC)cc(OC)c32)cc1 (stereo not drawn)	?	?	-1.4%	-5.4%	-18.6%	23.1µM*
COc1ccc2c(c1)CCc1c(C(=O)Nc3c(C)nn(Cc4ccc(Cl)cc4)c3C)noc1-2	20.6µM*	.	.	.	?	20.6µM*
COCCCNC(=O)c1cc2c(-c3ccc(Cl)cc3)nn(C)c2s1	?	-0.4	-15.6%	-16.9%	11.4%	?
CCOc1ccccc1NC(=O)N1CCC(n2c(C)nc3cccnc32)CC1	4.5%	.	.	.	-16.8%	0.3%
CN(CC(=O)Nc1cccc(F)c1)C(=O)c1cc(S(=O)(=O)N2CCN(c3ccccc3)CC2)ccc1Cl	13µM*	-26.6	-14.3%	2.2%[9.24 µM]	138.4%	16.4µM*
Cc1cccc(N2CCN(C(=O)c3cccs3)CC2)c1C	?	-1.3	-5.8%	0.0%	?	-29.1%
CCO[C@@H]1OC(C(=O)N2CCCCCCC2)=C[C@H](c2ccc(C(F)(F)F)cc2)[C@H]1CCCO	23.1µM*	-16.2	-0.6%	-2.6%	-5.5%	?
CCOC(=O)[C@@H]1[C@H]2COc3cc(OC)ccc3[C@H]2N2C(=O)N(c3cccc(Cl)c3)C(=O)[C@]12C	?	?	-2.3%	-6.0%	.	14.6µM*
O=C(Nc1ccccc1N1CCCCC1)c1cccs1	?	41.5	14.8%	0.1%	-15.7%	-18.1%
CCN1C(=O)S/C(=C/c2ccc(Oc3ccc([N+](=O)[O-])cn3)c(OC)c2)C1=O	13µM*	13.0	2.7%	?	6.5%	?
CCCN(Cc1ccccc1)C(=S)Nc1cccc(C(F)(F)F)c1	?	-1.7	-18.7%	-24.7%	?	?
Cc1ccccc1C(=O)N1C(C(=O)NC2CC2)COC12CCN(C(=O)c1cccc(Cl)c1)CC2 (stereo not drawn)	.	.	.	.	31.4%	.
CSCC[C@H](NC(=O)OC(C)(C)C)c1nnc(SC)o1	.	.	.	.	47.4%	.
CCOC(=O)N1CCN(CC(=O)Nc2ccc([N+](=O)[O-])cc2C(=O)Nc2ccccc2F)CC1	9.2µM*	23.5	-18.7%	?	3.0%	20.6µM*
O=C(CSCc1cnn(-c2ccccc2)c1-n1cccc1)N1CCN(Cc2ccccc2)CC1	13µM*	-1.3	3.2%	-11.1%	-28.0%	?
COc1ccc(OC)c(-c2nc(C(=O)NCCCN3CCOCC3)cc3c2[nH]c2ccccc23)c1	23.1µM*	-2.4	-22.4%	-13.4%	7.7%	16.4µM*
COc1ccc(N2CCN(C(=O)CSc3nc4[nH]ncc4c(=O)n3-c3ccc(Br)cc3)CC2)cc1	?	-24.2	-25.7%	-27.0%	-4.2%	?
O=c1c2sc3ccccc3c2n(Cc2ccc(Cl)cc2)c(=O)n1Cc1ccco1	8.2µM*	.	.	.	0.0%	?
Cc1cc(C)n2nc(/C(C#N)=C/c3ccccn3)c(C#N)c2n1	9.2µM*	-97.8*	-8.6%	-11.2%	?	?
COc1ccc(C2=Nc3ccccc3N(C(=O)c3ccc(C(F)(F)F)cc3)C2C(=O)Nc2c(C)cccc2C)cc1 (stereo not drawn)	?	-10.7	2.4%	14.6%	-2.0%	?
CC(C)Oc1ccc(CN2CCC2(C)C(=O)Nc2cnc3ccccc3c2)cc1 (stereo not drawn)	?	-15.1	-24.4%	-19.0%	-0.9%	18.4µM*
COc1ccc(CCNC(=O)c2cnn3c2NC(=C2CC2)C=C3C(F)F)cc1OC	12.6µM*	.	.	.	.	11.2µM*
NC(=O)Cc1c[nH]c2ncc(-c3ccc(F)c(Cl)c3)cc12	.	.	.	.	-8.4%[176 µM]	.

Screening data: PubChem BioAssay, National Center for Advancing Translational Sciences (NCATS)
